Results on 69 sequences are retold here after PubChem BioAssay AID1508600 (Functional Genomics Laboratory (NCATS/FGL), 2020).

Hit rate of the full screen: of about 53,000 sequences, about 3,700 (7%) were called active.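 The calls were made as follows: active = gene knockdowns whose robust z-score for IL-1 alpha signal is at least 2 or at most -2, so actives lie on both sides; inactive = the rest.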 The sample as a whole holds a higher share of actives than the screen did.

The nature of this assay: Components of the Cytosolic LPS Sensing Pathway: Gene Identification via Genome-wide siRNA Screen.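 Also: robust z of the log signal after scaling to non-targeting control siRNA wells of the plate.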 The following applies: RAW264.7 macrophages, IL-1a HTRF, actives lie on both sides, screened at 100 nM (by protocol), cells primed 5 h with Pam3CSK4 first. The gist of the method:
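Using IL-1a HTRF as read-out, the screen measured release from RAW264.7 cells after 48h siRNA knockdown (100 nM), 5 h Pam3CSK4 priming and 24 h cytosolic LipidA. Values were expressed relative to negative-control wells as robust z-scores.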
Turning to GGAUGACAAGGUUAAGCUATT against Golm2, the z-score is -0.0855 (inactive).

As for CCUGUUUCUGACCUAAUACTT against Syn1, the z-score is -0.088 (inactive).

For the sequence GGAAGAAAUACUACAGCCATT against Ptpn12, the z-score is -0.733 (inactive).

For GGAGAACAAGAUCCUGGAGTT against Ccdc39, the z-score is 1.73 (inactive).

As for GGAUUGAGUGACGACUGACTT against Nova2, the z-score is 2.25 (active).

As to CGAAAAGGUGGACUUUUAGTT against Rnf4, the z-score was -0.545 (inactive).

With GCAGGUUGCACCAUGUAGATT against Slc25a42, the z-score is 0.701 (inactive).

As for GGUUGGAGUUAUAGAUUUUTT against Rufy3, the z-score was 1.42 (inactive).

As to GGGUUUUCUCAUUGUCUUUTT against Rce1, the z-score was -1.91 (inactive).

As for GGUCUCAAUAAACUUCAGGTT against Mfap4, the z-score was 0.926 (inactive).

Consider GGAUAGGGAUUGGAGAUAUTT against Stn1, for which the z-score was 0.203 (inactive).

Consider GGGACUCAACCUAUAUCUUTT against Gnpat, for which the z-score was 0.118 (inactive).

On to GGUAGAAUACCUUCAGAUUTT against Ercc4, for which the z-score is 2.81 (active).

For the sequence GCCACUGGUUCCAAUCGUCTT against Ncs1, the z-score is -0.354 (inactive).

Regarding GGUGACCACUUCAUGUCACTT against Tmem138, the z-score is -1.28 (inactive).

For GGUCCCUGUGAACAAGCUGTT against Serpinf1, the z-score is 1.12 (inactive).

On to CGUACUCUUUCUUUAAUCCTT against Umod, for which the z-score is -0.622 (inactive).

With GGGCAGAGGCAUUUCUGUATT against Psg23, the z-score was 1.76 (inactive).

On to GGCUUUGGCAUGAUUGGCCTT against Tmem214, for which the z-score is -2.72 (active).

In the case of GGAACAAAACAAAUAGCUATT against Vstm2a, the z-score was 1.79 (inactive).

For the sequence CCACGGAGACAACUUAGUATT against Scfd2, the z-score was 0.568 (inactive).

On to CCCGAUGAAGUGUUUUUAGTT against Oosp1, for which the z-score is -0.753 (inactive).

Regarding GGAGUGAUCAUCUAUAAUUTT against Rnf133, the z-score was 2.12 (active).

For GGAGAAUCUGGUCUGGGUATT against Septin4, the z-score was 1.04 (inactive).

As for GGCCUUUAUUCAGAUGUCATT against Zscan12, the z-score is -2.79 (active).

Consider GGCCUUCAACGAUUCAAUCTT against Olfr770, for which the z-score is 1.35 (inactive).

Regarding GGUCACUUCAUCCAUAGCUTT against Atmin, the z-score was -1.79 (inactive).

As for GGGACUCGGGCAGUAUUCATT against Tgm5, the z-score is -0.185 (inactive).

With CGGUCCAGGAAGAAUGUUUTT against Bckdhb, the z-score was -0.781 (inactive).

CCAUUGGAUUGGAACUGGATT against Dhx57: the z-score is -0.288 (inactive).

As to CGAAUCAUGUGUUUGCACATT against Camkk2, the z-score is 1.21 (inactive).

Turning to GGAAUUUGAUUCUCUGCCUTT against Zfp646, the z-score was 2.96 (active).

Turning to GGGAAGACAAGAACAACUUTT against Pitrm1, the z-score was 0.756 (inactive).

For the sequence GCUCUACCUCAGAUAAAGGTT against Banf2, the z-score was -2.45 (active).

For the sequence GGUUCUGGAAGUGAAGGUGTT against Prg2, the z-score is -0.00973 (inactive).

Regarding GGUAACUGGGAAUUGUGUUTT against Vti1a, the z-score is 0.812 (inactive).

As to GCACCUCUUGGACAAAAUUTT against Tsc1, the z-score was -1.59 (inactive).

With CCUAAUACCUUCAGUGUUCTT against Ptcd3, the z-score was 0.865 (inactive).

As for GCUGAACAUUAGCUUCAAUTT against Lrrc9, the z-score was -1.42 (inactive).

With GGACUUUGUACAUUGUUUUTT against Actb, the z-score is 2.2 (active).

With GGACAGCAUGAUCCUACAATT against Smr2, the z-score is -0.962 (inactive).

In the case of GGUGUCAACAUUGCAUACUTT against Gatad2b, the z-score was 1.62 (inactive).

Take GGACUAUGGUGGGAACUAGTT against Tas2r119: the z-score was -0.564 (inactive).

As for GCCGGGAGAAAUAAAUGGUTT against Mif, the z-score was -0.654 (inactive).

For GGUAGGGACCUAUCCUUGGTT against Cramp1l, the z-score was -0.518 (inactive).

As to GCAGCAUCCAACUUCCGCUTT against Ffar2, the z-score is 3.35 (active).

For the sequence AGACUCGUACACGCAGGAATT against Ggn, the z-score was 0.882 (inactive).

For GGUGAUCUGGACCAAGAUGTT against Lcp1, the z-score was -0.52 (inactive).

With GGCCUUUUUUCUAUAUCUATT against Galnt3, the z-score is -0.637 (inactive).

Take GGCCAUCGAACUCAAUCUCTT against Lrrc57: the z-score was 0.243 (inactive).

GGAUGCAGAAGAUUUUGUGTT against Ptprcap: the z-score is -0.704 (inactive).

With GCAGUGAUCCAUGAGCCUATT against Eif5a, the z-score was 4.64 (active).

Consider GGUUACUGCUCUCAUGUACTT against Olfr247, for which the z-score is -1.28 (inactive).

With GGUGAUCUUAGAUUUGAUUTT against Qsox2, the z-score was -0.401 (inactive).

With GGGACUUGGAUCGAAUGGATT against Apeh, the z-score is 0.326 (inactive).

As for GGAAAGAAGAAAUGAGAAGTT against Gm9871, the z-score was -1.57 (inactive).

Take GGACAAGUGUCAGAUAUCATT against Asah2: the z-score is -2.02 (active).

As to CGCACUUACCGUGUCCUAUTT against Homer3, the z-score was 0.0495 (inactive).

As for GGGUGGUGGCAUUAAACUUTT against Stk36, the z-score is 1.75 (inactive).

As to CGGGACUAUUAUUACUCCATT against Ap2m1, the z-score was -1.22 (inactive).

CCCUUUCAUUGUGCAUUAATT against Hdhd2: the z-score is -2.22 (active).

Regarding GGAAGAACAUUGUUACCUGTT against Svep1, the z-score was 1.1 (inactive).

For “GCUCUGAUCAUUUGACUUGTT against Ovca2”, the z-score is 0.128 (inactive).

Turning to GGAAGAAUGUAAGUAUACCTT against Zscan12, the z-score is 1.68 (inactive).

Turning to GGAAGCUUUGGGAAACAGUTT against Bmp2, the z-score was -0.226 (inactive).

For GGUGCUAAUGACCUUUGAATT against Dbp, the z-score was -1.5 (inactive).

Regarding GCAAGCACGUCAGAAUCUCTT against Pln, the z-score was 2.32 (active).

As for GCAGUUGGCAGGCUAAAAATT against Mff, the z-score is 1.98 (inactive).

Turning to CCUGAUUGUCUUCAAUGGGTT against Cant1, the z-score was -0.84 (inactive).
